Common to all, as to design: scale not given: direction of the effect not stated beside the values
Assay [1] concerns the target Protein translocase subunit SecA (Escherichia coli (strain K12)) (UniProt P10408). The assay is described as follows: Assay to Identify E. coli SecA ATPase Inhibitors. The class given is functional. Conditions: 30 µM.
In assay [2] the target is T1, Ubiquitin-activating enzyme e1, putative (Leishmania donovani (strain BPK282A1)) (UniProt E9BSI1).
T1 sequence (whole entry): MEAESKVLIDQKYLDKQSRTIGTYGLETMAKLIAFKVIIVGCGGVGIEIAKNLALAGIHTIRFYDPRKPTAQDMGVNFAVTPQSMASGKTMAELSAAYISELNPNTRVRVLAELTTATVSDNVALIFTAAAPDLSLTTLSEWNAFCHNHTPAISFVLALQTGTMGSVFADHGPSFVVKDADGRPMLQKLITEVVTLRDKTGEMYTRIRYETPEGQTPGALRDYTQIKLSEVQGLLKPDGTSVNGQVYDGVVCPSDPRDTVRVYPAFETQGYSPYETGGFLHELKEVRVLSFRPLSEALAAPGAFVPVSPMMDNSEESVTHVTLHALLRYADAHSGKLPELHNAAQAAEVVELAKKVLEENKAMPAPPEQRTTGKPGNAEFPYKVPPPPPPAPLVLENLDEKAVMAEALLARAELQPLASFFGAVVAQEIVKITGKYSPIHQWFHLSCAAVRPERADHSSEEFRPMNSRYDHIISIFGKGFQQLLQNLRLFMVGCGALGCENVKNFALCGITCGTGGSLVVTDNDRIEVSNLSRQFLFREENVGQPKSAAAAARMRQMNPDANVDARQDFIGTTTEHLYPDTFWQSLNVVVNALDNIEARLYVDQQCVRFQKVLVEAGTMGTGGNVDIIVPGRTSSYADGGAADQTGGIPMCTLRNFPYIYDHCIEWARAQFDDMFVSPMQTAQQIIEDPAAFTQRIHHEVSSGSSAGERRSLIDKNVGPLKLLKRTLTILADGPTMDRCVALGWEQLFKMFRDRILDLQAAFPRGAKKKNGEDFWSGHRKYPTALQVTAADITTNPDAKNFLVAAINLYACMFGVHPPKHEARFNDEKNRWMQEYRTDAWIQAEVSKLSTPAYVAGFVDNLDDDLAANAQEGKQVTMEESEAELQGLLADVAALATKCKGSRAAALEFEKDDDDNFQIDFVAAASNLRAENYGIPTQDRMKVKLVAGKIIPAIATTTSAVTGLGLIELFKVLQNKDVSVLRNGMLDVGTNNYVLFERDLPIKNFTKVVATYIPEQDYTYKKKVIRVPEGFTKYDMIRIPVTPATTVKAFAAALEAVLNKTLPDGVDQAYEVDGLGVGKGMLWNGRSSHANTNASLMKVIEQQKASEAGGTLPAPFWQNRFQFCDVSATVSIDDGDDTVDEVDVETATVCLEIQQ
The assay is described as follows: Leishmania donovani Ubiquitin Activating Enzyme (LdE1). The class given is functional. The settings on record: 30 µM.

The target of assay [3] is AMP-activated protein kinase, AMPK (Homo sapiens) (UniProt P54646+O43741+P54619+Q9UGJ0+Q9Y478+Q13131+Q9UGI9). Description: AMP-dependent Kinase enzyme assay. An in vitro enzyme assay that detects ADP turnover that is directly proportional to AMPK activity. This uses naive AMPK that is activated during the assay with MK-8722. The settings on record: 30 µM. The class given is functional.

Assay [4] deals with Sialic acid-binding Ig-like lectin 9 (Homo sapiens) (UniProt Q9Y336). Description: Hs-Siglec9 ALPHAscreen SOP 20170721. The settings on record: 10 µM. (In Alpha technology, singlet oxygen from a donor bead excites a nearby acceptor bead.)
Sialic acid-binding Ig-like lectin 9 (Homo sapiens), sequence (Q9Y336 whole entry): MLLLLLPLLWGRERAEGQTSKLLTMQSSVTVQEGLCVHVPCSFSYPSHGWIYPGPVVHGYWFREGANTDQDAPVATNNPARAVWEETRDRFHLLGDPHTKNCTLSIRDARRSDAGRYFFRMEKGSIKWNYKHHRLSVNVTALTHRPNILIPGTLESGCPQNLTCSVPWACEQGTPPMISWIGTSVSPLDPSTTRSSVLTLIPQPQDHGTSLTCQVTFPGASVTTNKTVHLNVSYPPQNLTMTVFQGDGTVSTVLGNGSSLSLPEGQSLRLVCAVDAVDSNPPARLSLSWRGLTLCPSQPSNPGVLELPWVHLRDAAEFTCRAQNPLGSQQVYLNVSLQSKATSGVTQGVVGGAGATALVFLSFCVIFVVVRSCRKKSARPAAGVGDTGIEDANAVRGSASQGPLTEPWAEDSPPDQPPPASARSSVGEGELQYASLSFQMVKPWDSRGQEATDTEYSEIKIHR
In assay [5] the test system is Trypanosoma cruzi. The assay is described as follows: Trypanosoma cruzi phosphomannomutase and mannose-1-phosphate guanylyltransferase assay. The class given is functional. The settings on record: 10 µM.
For assay [6], the target named is T2, Arginase-2, mitochondrial (Homo sapiens) (UniProt P78540).
T2 sequence (whole entry): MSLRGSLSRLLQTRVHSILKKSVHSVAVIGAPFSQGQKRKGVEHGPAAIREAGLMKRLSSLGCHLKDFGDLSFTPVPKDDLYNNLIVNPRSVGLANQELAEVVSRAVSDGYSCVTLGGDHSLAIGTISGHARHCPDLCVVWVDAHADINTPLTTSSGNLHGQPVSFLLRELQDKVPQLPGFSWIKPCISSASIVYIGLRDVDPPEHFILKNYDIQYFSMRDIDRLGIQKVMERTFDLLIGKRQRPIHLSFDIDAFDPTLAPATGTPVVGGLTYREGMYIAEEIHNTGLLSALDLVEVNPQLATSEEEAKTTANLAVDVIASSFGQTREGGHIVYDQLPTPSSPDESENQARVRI
The assay is described as follows: in vitro enzyme assay to detect the production of urea directly proportional to the activity of Arginase II. Further: in the data most compounds retested in dose-response had high values. Conditions: 33.3 µM. The class given is functional.

The target in assay [7] is T3, Proteasome subunit beta (Trypanosoma cruzi) (UniProt O96673).
T3 sequence (whole entry): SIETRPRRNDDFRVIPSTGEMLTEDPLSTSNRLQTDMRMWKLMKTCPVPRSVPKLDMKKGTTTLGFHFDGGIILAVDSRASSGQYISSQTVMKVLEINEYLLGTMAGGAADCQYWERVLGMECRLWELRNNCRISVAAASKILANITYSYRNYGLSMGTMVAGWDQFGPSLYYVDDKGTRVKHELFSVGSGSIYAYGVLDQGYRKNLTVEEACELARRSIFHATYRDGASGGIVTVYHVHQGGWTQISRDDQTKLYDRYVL
The assay is described as follows: Trypanosoma cruzi proteasome chymotrypsin-like activity (TcProtChymo) assay. Further: in the data most compounds retested in dose-response had high values. The class given is functional. The settings on record: 9.37 µM.

Assay [8] is filed under the species Homo sapiens. The assay is described as follows: To identify inhibition of the IFN signalling (Jak-Stat) pathway via expression of an eGFP reporter gene under the control of an IFN-stimulated response element (ISRE) containing MxA promoter. The class given is functional. The settings on record: 30 µM. A general note: Reporter assays use an easily measured gene product as a stand-in for the process of interest.

For assay [9], the target named is T4, Tyrosyl-tRNA synthetase, putative (Trypanosoma cruzi (strain CL Brener)) (UniProt Q4DSP6).
T4 sequence (whole entry): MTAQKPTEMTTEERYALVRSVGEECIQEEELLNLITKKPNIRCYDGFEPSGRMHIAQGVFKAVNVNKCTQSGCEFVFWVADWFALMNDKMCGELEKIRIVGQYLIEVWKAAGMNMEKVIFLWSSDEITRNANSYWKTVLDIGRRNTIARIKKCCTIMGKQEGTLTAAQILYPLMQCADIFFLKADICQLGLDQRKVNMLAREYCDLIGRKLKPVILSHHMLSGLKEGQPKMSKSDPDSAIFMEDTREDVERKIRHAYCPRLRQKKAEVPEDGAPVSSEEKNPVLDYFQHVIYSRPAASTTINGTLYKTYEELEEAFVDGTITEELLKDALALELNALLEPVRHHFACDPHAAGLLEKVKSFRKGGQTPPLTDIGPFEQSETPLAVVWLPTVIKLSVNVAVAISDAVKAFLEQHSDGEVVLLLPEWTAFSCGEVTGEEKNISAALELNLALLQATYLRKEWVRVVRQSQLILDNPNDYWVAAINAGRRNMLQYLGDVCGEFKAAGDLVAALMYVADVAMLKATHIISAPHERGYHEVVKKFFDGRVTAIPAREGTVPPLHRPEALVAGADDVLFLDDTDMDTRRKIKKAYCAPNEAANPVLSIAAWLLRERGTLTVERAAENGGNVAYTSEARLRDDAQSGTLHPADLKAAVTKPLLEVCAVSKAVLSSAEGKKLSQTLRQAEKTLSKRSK
Description: Trypanosoma cruzi tyrosyl tRNA synthetase (TcYRS) _High Tyrosine SOP. Further: in the data most compounds retested in dose-response had high values. The class given is functional. Conditions: 30 µM.

In assay [10] the target is T4, Tyrosyl-tRNA synthetase, putative (Trypanosoma cruzi (strain CL Brener)). Description: Trypanosoma cruzi tyrosyl tRNA synthetase (TcYRS) SOP. The class given is functional. Conditions: 30 µM.
For assay [11], the target named is Chromo domain-containing protein 1 (Saccharomyces cerevisiae (strain ATCC 204508 / S288c) (Baker's yeast)) (UniProt P32657). The assay is described as follows: ScCHD-1 Enzyme Inhibition Assay. Further: in the data most compounds retested in dose-response had high values. The settings on record: 30 µM. The class given is functional.
Chromo domain-containing protein 1 (Saccharomyces cerevisiae (strain ATCC 204508 / S288c) (Baker's yeast)), sequence (P32657 whole entry, the tested form may be a part): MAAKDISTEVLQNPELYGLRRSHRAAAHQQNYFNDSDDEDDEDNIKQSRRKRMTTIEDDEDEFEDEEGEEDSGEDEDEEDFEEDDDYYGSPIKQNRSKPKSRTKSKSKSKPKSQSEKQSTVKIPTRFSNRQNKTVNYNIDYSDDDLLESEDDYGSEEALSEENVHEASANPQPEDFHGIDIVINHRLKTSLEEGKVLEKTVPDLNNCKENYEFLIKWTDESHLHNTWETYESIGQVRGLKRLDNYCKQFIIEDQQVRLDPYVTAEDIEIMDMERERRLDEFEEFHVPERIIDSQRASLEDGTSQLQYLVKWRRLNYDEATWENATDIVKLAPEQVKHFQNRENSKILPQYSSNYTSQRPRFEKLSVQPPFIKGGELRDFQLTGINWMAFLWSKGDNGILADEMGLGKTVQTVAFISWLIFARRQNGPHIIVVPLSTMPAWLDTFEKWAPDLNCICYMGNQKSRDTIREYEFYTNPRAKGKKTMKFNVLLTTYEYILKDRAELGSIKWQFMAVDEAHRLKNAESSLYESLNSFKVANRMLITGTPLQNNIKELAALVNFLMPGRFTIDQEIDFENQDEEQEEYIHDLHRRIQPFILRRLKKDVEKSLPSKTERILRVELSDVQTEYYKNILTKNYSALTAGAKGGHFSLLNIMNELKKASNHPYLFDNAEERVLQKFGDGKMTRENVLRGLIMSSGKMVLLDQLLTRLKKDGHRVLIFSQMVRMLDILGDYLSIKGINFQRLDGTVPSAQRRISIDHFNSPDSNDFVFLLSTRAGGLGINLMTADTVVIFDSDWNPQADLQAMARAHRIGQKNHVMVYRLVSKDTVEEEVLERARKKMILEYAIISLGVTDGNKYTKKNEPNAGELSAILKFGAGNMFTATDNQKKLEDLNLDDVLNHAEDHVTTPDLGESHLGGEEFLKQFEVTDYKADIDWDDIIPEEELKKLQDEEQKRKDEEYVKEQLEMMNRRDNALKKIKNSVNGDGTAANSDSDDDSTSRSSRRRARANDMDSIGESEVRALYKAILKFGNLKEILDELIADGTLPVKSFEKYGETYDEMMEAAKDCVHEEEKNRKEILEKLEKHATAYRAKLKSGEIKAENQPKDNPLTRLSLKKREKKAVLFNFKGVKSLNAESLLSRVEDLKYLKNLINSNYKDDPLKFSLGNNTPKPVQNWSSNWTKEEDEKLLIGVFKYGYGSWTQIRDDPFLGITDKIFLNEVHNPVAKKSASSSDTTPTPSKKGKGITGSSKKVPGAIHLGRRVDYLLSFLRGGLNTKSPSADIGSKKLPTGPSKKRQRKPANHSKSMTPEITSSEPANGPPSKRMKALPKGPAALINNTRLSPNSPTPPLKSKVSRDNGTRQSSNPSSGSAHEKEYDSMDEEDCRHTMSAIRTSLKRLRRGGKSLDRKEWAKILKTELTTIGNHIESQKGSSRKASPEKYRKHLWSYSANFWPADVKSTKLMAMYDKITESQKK

For some of these results: Results with a measured potency or affinity are listed apart.

Protein translocase subunit SecA (Escherichia coli (strain K12)), sequence (P10408 whole entry): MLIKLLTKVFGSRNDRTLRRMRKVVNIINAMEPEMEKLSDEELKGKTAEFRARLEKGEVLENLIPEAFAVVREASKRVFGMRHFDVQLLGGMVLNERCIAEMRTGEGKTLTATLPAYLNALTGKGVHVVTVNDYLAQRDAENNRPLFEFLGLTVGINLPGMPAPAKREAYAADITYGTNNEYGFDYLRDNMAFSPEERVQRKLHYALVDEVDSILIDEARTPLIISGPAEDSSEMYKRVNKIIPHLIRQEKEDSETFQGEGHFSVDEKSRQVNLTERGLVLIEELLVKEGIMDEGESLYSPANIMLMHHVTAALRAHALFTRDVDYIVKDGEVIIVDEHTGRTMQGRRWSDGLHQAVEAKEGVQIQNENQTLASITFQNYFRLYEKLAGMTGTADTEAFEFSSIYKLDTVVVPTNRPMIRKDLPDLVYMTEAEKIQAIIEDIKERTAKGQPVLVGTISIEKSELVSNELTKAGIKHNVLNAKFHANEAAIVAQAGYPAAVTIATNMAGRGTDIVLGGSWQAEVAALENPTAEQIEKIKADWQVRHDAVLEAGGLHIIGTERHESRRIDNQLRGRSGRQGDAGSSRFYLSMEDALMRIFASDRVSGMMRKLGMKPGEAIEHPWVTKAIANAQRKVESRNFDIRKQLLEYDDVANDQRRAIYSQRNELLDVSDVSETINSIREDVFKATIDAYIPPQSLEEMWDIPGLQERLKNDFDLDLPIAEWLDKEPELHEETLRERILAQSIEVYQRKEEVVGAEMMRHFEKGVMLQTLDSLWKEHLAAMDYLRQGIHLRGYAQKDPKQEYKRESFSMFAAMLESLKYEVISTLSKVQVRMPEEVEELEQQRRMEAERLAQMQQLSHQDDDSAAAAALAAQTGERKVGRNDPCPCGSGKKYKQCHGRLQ

Turning to `CCCc1nc(NCCCO)c2c(n1)c(C)nn2CC`, the Percent Effect is -3.3% in assay [1]; 6.67% in [2]; 9.08% in [3]; 11.8% in assay [4]; -1.38% in assay [5]; -9.33% in assay [6]. The Percent Effect is 14.2% in assay [7]; 12.4% in assay [8]; 8.47% in assay [9]; 12.8% in assay [10]; -10.1% in assay [11].
For the molecule `CNC(=O)CC1CCN(Cc2nc(-c3cccc(Cl)c3)oc2C)CC1`, the Percent Effect was -1.83% in assay [1]; 8.11% in assay [2]; -6.08% in assay [3]; 19.1% in assay [4]; 4.05% in assay [5]; 0% in assay [6]. In addition, the Percent Effect is 20.2% in assay [7]; 4.01% in [8]; 5.82% in [9]; 9.76% in [10]; -2.39% in assay [11].
`COCc1cc(NCCc2ccc(F)cc2)n2nccc2n1`: the Percent Effect in assay [1] was -5.32%; in [2], 0%; in [3] it was 14.1%; in assay [4], -6.47%; in assay [5], -0.196%; in assay [6], -2.27%. In addition, the Percent Effect was -0.887% in [7]; -6.7% in assay [8]; 1.07% in [9]; 5% in [10]; -5.83% in assay [11].
Consider `CSCCCNC(=O)Nc1cccc(-c2nccn2C)c1`, for which the Percent Effect in assay [1] is -3.41%; in assay [2] it was 6.94%; in assay [3], -0.0628%; in assay [4], 2.76%; in assay [5] it was -0.0972%; in assay [6], 1.32%. Besides, the Percent Effect is 16.8% in assay [7]; 10.7% in assay [8]; 1.05% in assay [9]; 2.56% in assay [10]; -2.41% in [11].
Regarding `Cc1nc2ccccc2c(=O)n1CCC(=O)N1CCNC(=O)C1`, the Percent Effect in assay [1] was -4.53%; in assay [2], 10.5%; in assay [3], 6.29%; in assay [4] it was 11.3%; in [5], 0.94%; in assay [6] it was 0%. Besides, the Percent Effect was 3.51% in [7]; 2.72% in assay [8]; 4.41% in [9]; 9.76% in [10]; -6.93% in assay [11].
`CC(C)c1nc(C2CCCN2C(=O)c2cnc[nH]2)no1` (stereo unspecified): the Percent Effect in [1] is -7.47%; in assay [2] it was 8.11%; in assay [3] it was 3.18%; in assay [4], 5.28%; in [5], -6.96%; in [6] it was 0.554%. The Percent Effect in assay [7] is -5.75%; in [8] it was 23.2%; in assay [9] it was 0%; in assay [10], 1.22%; in assay [11], 4.79%.
As to `O[C@H]1[C@H](n2cc(-c3cccnc3)nn2)c2ccccc2C12CCNCC2`, the Percent Effect in assay [1] was -1.28%; in assay [2], 4.17%; in [3] it was -0.513%; in assay [4] it was 14.2%; in [5], 2.82%; in assay [6], 12.4%. In addition, the Percent Effect in [7] is 3.86%; in assay [8] it was -3.37%; in [9] it was 3.16%; in assay [10] it was 10.3%; in assay [11] it was -3.88%.
In the case of `O=C1CO[C@@H]2CN(S(=O)(=O)c3ccccc3)C[C@H]2N1CC1CC1`, the Percent Effect is -1.03% in assay [1]; 8% in [2]; 4.02% in assay [3]; 2.54% in [4]; -3.28% in [5]; -44.3% in assay [6]. The Percent Effect was 7.86% in assay [7]; -3.38% in assay [8]; -8.33% in assay [9]; -20% in assay [10]; -6.74% in assay [11].
As for `Cc1ccc2c(ccn2CCC(=O)NC[C@@H]2CCCN3CCCC[C@H]23)c1`, the Percent Effect in assay [1] was -5.55%; in [2], 12%; in assay [3], -3.71%; in assay [4] it was 5.07%; in assay [5], 4.71%; in assay [6], -6.87%. The Percent Effect in assay [7] was 14.1%; in [8] it was -2.77%; in assay [9], 3.17%; in assay [10], 10.3%; in assay [11], -4.06%.
Take `N#Cc1ccc(OC2CCN(C(=O)c3ccc4c(c3)OCO4)CC2)nc1`: the Percent Effect in [1] was -3.87%; in assay [2] it was 13.7%; in assay [3], -6.59%; in [4], 16.4%; in assay [5] it was 6.07%; in assay [6], -0.909%. The Percent Effect in assay [7] is 2.13%; in assay [8] it was 8.98%; in assay [9] it was 3.23%; in assay [10], 15%; in [11], -2.59%.
With `Cc1cc(C(C)NC(=O)N2CCC(n3cncn3)CC2)c(C)s1` (stereo unspecified), the Percent Effect in [1] is -4.4%; in assay [2] it was 7.59%; in assay [3], -0.225%; in [4], 9.65%; in assay [5], 1.23%; in assay [6] it was -2.28%. In addition, the Percent Effect was -4.01% in assay [7]; 3.67% in assay [8]; 1.48% in assay [9]; 3.8% in assay [10]; -3.57% in assay [11].

The values above are taken from ChEMBL document CHEMBL3988442, “University of Dundee, Small-Polar-MMV Screening Library” (2021).
